Results filed as inconclusive are left out. The source made the active and inactive calls. Calls come from the whole dose curve; as a rule, active = well fitted cell-killing curve with a large enough effect; inconclusive = small, poorly fitted or top-dose-only effect, or effect the other way; inactive = no such curve, though single readings can be large or run the other way.

Test [1] in a line: Quantitative High-Throughput drug screen in 47 multiple myeloma cell lines against the NCATS MIPE library collection: XG1_PLB cell viability assay (AID 1919866). Note: nearly all actives have a fitted effect of over 35% in size. The procedure, abridged: (§1)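 ATP-based CellTiter-Glo luminescence after 48 h drug exposure (37 °C, 5% CO2) of 500 myeloma cells per well. DMSO-only wells set 100% viability, media-only wells 0%; MIPE 4.0 library added by pin tool.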

Test [2] can be described thus: Quantitative High-Throughput drug screen in 47 multiple myeloma cell lines against the NCATS MIPE library collection: UTMC2_PLB cell viability assay (AID 1919868). Note: nearly all actives have a fitted effect of over 55% in size. The procedure, abridged:
as §1

A short description of test [3]: Quantitative High-Throughput drug screen in 47 multiple myeloma cell lines against the NCATS MIPE library collection: PE2_PLB cell viability assay (AID 1919869). Note: nearly all actives have a fitted effect of over 35% in size. The procedure, abridged: as §1
Test [4] in a line: Quantitative High-Throughput drug screen in 47 multiple myeloma cell lines against the NCATS MIPE library collection: PCM6_Riken cell viability assay (AID 1919870). Note: nearly all actives have a fitted effect of over 30% in size. The procedure, abridged:
as §1

Test [5] can be described thus: Quantitative High-Throughput drug screen in 47 multiple myeloma cell lines against the NCATS MIPE library collection: OPM2_DSMZ cell viability assay (AID 1919872). Note: nearly all actives have a fitted effect of over 30% in size. Put shortly:
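Approved and investigational drugs from MIPE 4.0 were added by pin tool to 500 cells per well. After 48 hours at 37C, ATP-based CellTiter-Glo luminescence indicated remaining viability.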

Test [6] is described as follows: Quantitative High-Throughput drug screen in 47 multiple myeloma cell lines against the NCATS MIPE library collection: KMS11_JCRBsus cell viability assay (AID 1919873). Note: nearly all actives have a fitted effect of over 50% in size. The procedure, abridged:
as §1

Test [7] is described as follows: Quantitative High-Throughput drug screen in 47 multiple myeloma cell lines against the NCATS MIPE library collection: KMS28BM_JCRB cell viability assay (AID 1919874). Note: nearly all actives have a fitted effect of over 35% in size. The procedure, abridged: as §1
A short description of test [8]: Quantitative High-Throughput drug screen in 47 multiple myeloma cell lines against the NCATS MIPE library collection: VP6_DJ cell viability assay (AID 1919867). Note: nearly all actives have a fitted effect of over 40% in size. The procedure, abridged:
as §1

A short description of test [9]: Quantitative High-Throughput drug screen in 47 multiple myeloma cell lines against the NCATS MIPE library collection: RPMI8226_ATCC cell viability assay (AID 1919871). Note: nearly all actives have a fitted effect of over 30% in size. The procedure, abridged:
as §1
Potency is the fitted concentration of half-maximal effect.

`O=C(OC1C[C@H]2CC[C@@H](C1)[N+]21CCCC1)C(O)(c1ccccc1)c1ccccc1` (stereo not given in full): the Potency entry in test [1], in test [2], in test [3], in test [4], in test [5] and in test [6] was “inactive” throughout. In test [7], the Potency result was “inactive”.

For `CCc1nc(N)nc(N)c1-c1ccc(Cl)cc1`, the results for the Potency in [1], in test [8] and in test [6] were 3.72 µM (active), 3.32 µM (active) and 16.6 µM (active), respectively. Besides, the Potency entry in test [7] was “inactive”.

In the case of `C[Se]CCC(N)C(=O)O` (stereo not given), the Potency result in test [1], in test [2], in [3], in test [5] and in [6] was “inactive” throughout.

With `CCCCCCCCOc1ccccc1C(=O)Nc1ccc(C(=O)OCC[N+](C)(CC)CC)cc1`, the Potency was 16.6 µM (active) in test [1]; 16.6 µM (active) in [2]; 16.6 µM (active) in [3]; 16.6 µM (active) in test [4]; 18.7 µM (active) in test [6].

Take `CN1C(C(=O)Nc2ccccn2)=C(O)c2sccc2S1(=O)=O`: the Potency entry in test [1], in [3], in test [4], in [9] and in test [5] was “inactive” each time.

`CN1CCC(=C2c3ccccc3CCc3sccc32)CC1`: the Potency in test [1] was 18.7 µM (active); in test [9], 16.6 µM (active); in test [7], 10.5 µM (active). The Potency entry in [3] and in test [5] was “inactive” each time.

Turning to `CNC[C@H](O)c1ccc(O)c(O)c1`, the Potency entry in [1] and in test [4] was “inactive” in each case. The Potency in [9] was 42.9 µM (active); in test [5] it was 13.6 µM (active); in [6], 19.1 µM (active); in [7], 21.5 µM (active).

For the compound `O=C1c2c(O)cc(O)cc2OC(c2ccc(O)c(O)c2)C1O` (stereo not given), the Potency entry in test [1], in test [8], in test [4], in test [9] and in [6] was “inactive” each time.

Consider `Nc1cccc2c1CN(C1CCC(=O)NC1=O)C2=O` (stereo not given), for which the Potency in [1] was 3.03 µM (active); in test [8], 4.81 µM (active). Moreover, the Potency result in [4], in [5] and in test [7] was “inactive” throughout.

As to `O=c1c(O)c(-c2cc(O)c(O)c(O)c2)oc2cc(O)cc(O)c12`, the Potency result in test [1], in [2] and in [4] was “inactive” throughout. Further, the Potency in test [5] is 26.4 µM (active).

With `C[C@@H](N)C1CCC(C(=O)Nc2ccncc2)CC1` (stereo not given in full), the Potency in [1] was 9.35 µM (active); in test [2] it was 6.62 µM (active); in test [3], 16.6 µM (active); in test [4], 14.8 µM (active). In addition, the Potency entry in test [9], in [5], in [6] and in test [7] was “inactive” in each case.

For the compound `CC(C)c1nc(CN(C)C(=O)N[C@H](C(=O)N[C@@H](Cc2ccccc2)C[C@H](O)[C@H](Cc2ccccc2)NC(=O)OCc2cncs2)C(C)C)cs1`, the Potency result in test [1] and in [4] was “inactive” throughout. Also, the Potency in test [5] was 20.9 µM (active).

For `c1cnc2cc3c(cc2n1)C1CNCC3C1`, the Potency entry in test [1], in test [3], in test [4], in [5], in [6] and in test [7] was “inactive” throughout.

`Cc1ccc(S(=O)(=O)NC(=O)NN2CC3CCCC3C2)cc1` (stereo not given): the Potency in test [1] is 23.5 µM (active); in [8] it was 23.5 µM (active); in test [4], 20.9 µM (active); in test [9], 23.5 µM (active); in test [6] it was 16.6 µM (active); in test [7], 18.7 µM (active).

Turning to `O=C(O)c1cccc(-c2noc(-c3ccccc3F)n2)c1`, the Potency result in [1], in test [3], in test [4], in test [9], in test [5] and in test [6] was “inactive” in each case. The Potency result in test [7] is “inactive”.

In the case of `Nc1nc(OCc2ccccc2)c2[nH]cnc2n1`, the Potency is 13.2 µM (active) in test [1] and 7.43 µM (active) in [8]. Also, the Potency result in test [5], in [6] and in [7] was “inactive” each time.

In the case of `CCCOc1ccc2nc(NC(=O)OC)[nH]c2c1`, the Potency result in test [1] is “inactive”. Besides, the Potency was 0.0209 µM (active) in [2], 0.0469 µM (active) in test [3] and 0.0105 µM (active) in test [5].

Take `Clc1ccc2c(N3CCN(CCCN4CCN(c5ccnc6cc(Cl)ccc56)CC4)CC3)ccnc2c1`: the Potency result in test [1], in test [2], in [3], in test [5], in test [6] and in test [7] was “inactive” throughout.

On to `CS(=O)(=O)OCCCCOS(C)(=O)=O`, for which the Potency entry in test [1], in [3], in test [5], in [6] and in test [7] was “inactive” in each case.

Consider `CC1(C)NC(=O)N(c2ccc([N+](=O)[O-])c(C(F)(F)F)c2)C1=O`, for which the Potency entry in [1], in test [8] and in test [7] was “inactive” throughout.

Consider `Clc1ccc(C(Cn2ccnc2)OCc2ccsc2Cl)c(Cl)c1` (stereo not given), for which the Potency is 23.5 µM (active) in test [1], 16.6 µM (active) in test [4] and 13.2 µM (active) in [6].

Regarding `NC(=O)Cc1cccc(C(=O)c2ccccc2)c1N`, the Potency entry in test [1], in test [4], in [9], in test [6] and in test [7] was “inactive” each time.

`Nc1ccc(S(N)(=O)=O)cc1`: the Potency result in test [1], in [2], in [3], in test [5], in test [6] and in test [7] was “inactive” in each case.

For `Clc1ccc(C(Cn2ccnc2)OCc2c(Cl)cccc2Cl)c(Cl)c1` (stereo not given), the Potency was 20.9 µM (active) in test [1], 16.6 µM (active) in [8] and 14.8 µM (active) in test [4].

In the case of `COc1c2occc2cc2ccc(=O)oc12`, the Potency in [1] was 5.9 µM (active). In addition, the Potency entry in test [3], in test [4] and in test [5] was “inactive” each time.

On to `CCOC(=O)c1c(C)n(C)c2ccc(O)cc12`, for which the Potency in test [1] is 6.62 µM (active). Further, the Potency result in test [3], in test [5] and in test [6] was “inactive” each time.

In the case of `CCC[C@@H]1C[C@@H](C(=O)N[C@@H]([C@H]2O[C@H](SC)[C@H](O)[C@@H](O)[C@H]2O)[C@@H](C)O)N(C)C1`, the Potency result in test [1] and in test [5] was “inactive” each time. In test [2], the Potency is 0.0166 µM (active).

With `CC1=C(C(=O)O)N2C(=O)[C@@H](NC(=O)[C@H](N)C3=CCC=CC3)[C@H]2SC1`, the Potency result in test [1], in [3], in [5], in test [6] and in test [7] was “inactive” each time.

As to `Cc1ccc(C)c(OCCCC(C)(C)C(=O)O)c1`, the figures for the Potency in test [1], in test [8] and in test [4] were 16.6 µM (active), 7.43 µM (active) and 8.33 µM (active), respectively. For the same compound, the Potency entry in test [5], in test [6] and in [7] was “inactive” throughout.

For the compound `CCOC(=O)C1=C(O)C(=O)N(Cc2ccccc2)C1`, the Potency result in test [1], in test [3], in test [4], in [5], in test [6] and in [7] was “inactive” each time. For the same compound, in [9], the Potency was 13.2 µM (active).

The record behind these values is PubChem BioAssay (NCATS).
